# Measurements from PubChem BioAssay AID2061324 (National Center for Advancing Translational Sciences (NCATS), 2025).
# Inconclusive results are not listed. Active and inactive are the calls of the source. Calls come from the whole dose curve; as a rule, active = well fitted inhibition curve with a large enough effect; inconclusive = small, poorly fitted or top-dose-only effect; inactive = flat fitted curve, though single readings scatter.
# Test: Identification of antibody-drug conjugate (ADC) payloads which are substrates of ATP-binding cassette drug efflux transporters: ABCG2-HEK293-pcDNA cell line
# Details: ABCG2-HEK293 transfected cells viability, CellTiter-Glo, 48 h
# Excerpt: Antibody-drug conjugates (ADCs) feature an antibody recognizing a specific protein joined to a potent toxic payload. Numerous antibody-drug conjugates have received FDA approval; however, clinical resistance arises. Resistance mechanisms include decreased expression or mutation of the antibody target, impaired payload release, or increased expression of ATP-binding cassette (ABC) efflux transporters associated with multidrug resistance. We therefore sought to characterize the interaction of ABC multidrug transporters with ADC payloads. We performed a high-throughput screen with 27 common ADC payloads using cells lines expressing ABC transporters P-glycoprotein (P-gp, encoded by ABCB1) or ABCG2 (encoded by ABCG2). Confirmatory assays were also performed using cells transfected to express P-gp, ABCG2, or MRP1 (encoded by ABCC1). Several commonly used ADC payloads were substrates of P-gp, including calicheamicin gamma1, monomethyl auristatin E, DM1, and DM4. All the pyrrolobenzodiazepines tested - SJG136, SGD-1882, SG2057, and SG3199 - were substrates of P-gp, ABCG2, and MRP1. […] These findings highlight the risk of transporter-mediated resistance with certain ADC payloads and underscore the importance of selecting payloads that evade ABC transporter recognition in future ADC development.
# HEK-293 cells were transfected with empty vector (pcDNA) or vector containing the human ABCB1 (MDR-19), ABCG2 (R-5), or ABCC1 gene (MRP1) and were maintained in EMEM with 2 mg/mL G418 added to maintain transporter expression. The HeLa derivative KB-3-1 and the P-gp overexpressing KB-8-5-11 subline were maintained in DMEM; KB-8-5-11 additionally received 100 ng/mL colchicine. H460 parental cells were obtained from the Division of Cancer Treatment and Diagnosis Tumor Repository, National Cancer Institute at Frederick, MD and were cultured in RPMI. The ABCG2 expressing subline H460 MX20 was generated by selecting H460 cells in 20 nM mitoxantrone. Media in all cases was supplemented with 10% FBS and 1% penicillin-streptomycin. We explored 27 common ADC payloads, in two orthogonal, paired cell line sets-a drug selected and transfected set for each transporter--to identify substrates of the ABC transporters P-gp and ABCG2. Compounds were sourced from Levena Biopharma (San Diego, CA), Selleck Chem (Houston, TX), ChemieTek (Indianapolis, IN), or Microsource Discovery Systems (Gaylordsville, CT). Screening was performed as previously described. Briefly, cells were plated at a density of 500 cells/well in 1536 well plates with compounds added using a 1536-head pin tool (Kalypsys, San Diego CA). Cells were incubated with cytotoxic drugs and processed with CellTiter Glo reagent (Promega, Madison, WI) to determine viability after 48 hours. P-gp substrates were identified by comparing compound activity between paired sets of low-expressing (sensitive) and over-expressing (resistant) cell lines.
row,SMILES,Potency
1,CC[C@@]1(O)C(=O)OCc2c1cc1n(c2=O)Cc2cc3ccccc3nc2-1,15 nM (active)
2,COc1cc2cc(c1Cl)N(C)C(=O)C[C@H](OC(=O)[C@H](C)N(C)C(=O)CCC(C)(C)S)[C@]1(C)OC1[C@H](C)C1C[C@@](O)(NC(=O)O1)[C@H](OC)/C=C/C=C(\C)C2 (some centres not stated),2.4 nM (active)
3,COc1cc2cc(c1Cl)N(C)C(=O)C[C@H](OC(=O)C(C)C)[C@]1(C)O[C@H]1[C@H](C)[C@@H]1C[C@@](O)(NC(=O)O1)[C@H](OC)C=CC=C(C)C2,1.1 nM (active)
4,COc1cc2cc(c1Cl)N(C)C(=O)C[C@H](OC(=O)[C@H](C)N(C)C(=O)CCS)[C@]1(C)OC1[C@H](C)C1C[C@@](O)(NC(=O)O1)[C@H](OC)/C=C/C=C(\C)C2 (some centres not stated),9.5 nM (active)
5,COc1cc2cc(C(=O)N3C[C@@H](CCl)c4c3cc(O)c3ccccc43)[nH]c2c(OC)c1OC,7.5 nM (active)
6,CC[C@H](C)[C@@H]([C@@H](CC(=O)N1CCC[C@H]1[C@H](OC)[C@@H](C)C(=O)N[C@H](C)[C@@H](O)c1ccccc1)OC)N(C)C(=O)[C@@H](NC(=O)[C@H](C(C)C)N(C)C)C(C)C,9.5 nM (active)
7,CC[C@H](C)[C@H](NC(=O)[C@H]1CCCCN1C)C(=O)N(C)[C@H](C[C@@H](OC(C)=O)c1nc(C(=O)N[C@@H](Cc2ccccc2)C[C@H](C)C(=O)O)cs1)C(C)C,23.8 nM (active)
